Gal4-VP16 FLuc – VP16 counterscreen qHTS for inhibitors of ROR gamma transcriptional activity; Drosophila S2 Gal4-VP16 UAS-luciferase, luminescence, 20 h; Potency, µM (series often up to 53.6 µM), actives largely listed as inhibitors; hit rate 3.5% among 310,000; AID 2546, 2010;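 further: Gal4-VP16 expression switched on by copper sulfate through the metallothionein promoter; nearly all actives have a fitted effect of over 50% in size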
RORgamma inh – qHTS for inhibitors of ROR gamma transcriptional activity. Drosophila S2 Gal4-RORgamma UAS-luciferase reporter, 20 h. Potency, µM (top dose mostly 53.6 µM), usual class: inhibitors. hit rate 5.4% among 310,000; further: nearly all actives have a fitted effect of over 60% in size
Target sequence (P51450 whole entry, looked up, the tested form may be a part): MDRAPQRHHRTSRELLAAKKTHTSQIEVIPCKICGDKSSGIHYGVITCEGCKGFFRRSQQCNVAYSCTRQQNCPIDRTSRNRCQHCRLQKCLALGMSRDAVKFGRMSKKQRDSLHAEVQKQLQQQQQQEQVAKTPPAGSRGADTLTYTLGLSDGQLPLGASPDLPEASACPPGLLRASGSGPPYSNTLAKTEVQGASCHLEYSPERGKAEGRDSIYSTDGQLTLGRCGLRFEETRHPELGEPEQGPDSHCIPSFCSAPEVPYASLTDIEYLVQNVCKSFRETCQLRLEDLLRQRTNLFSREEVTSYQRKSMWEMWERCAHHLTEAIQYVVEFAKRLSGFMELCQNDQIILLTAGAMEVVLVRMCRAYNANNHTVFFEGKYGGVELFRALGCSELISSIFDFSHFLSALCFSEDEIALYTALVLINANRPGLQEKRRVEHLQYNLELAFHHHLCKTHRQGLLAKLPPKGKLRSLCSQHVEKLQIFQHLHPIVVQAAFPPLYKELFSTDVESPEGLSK
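Schneider cells (Drosophila), stable Gal4 DBD–ROR gamma + UAS-luc; 1 hr cmpd preincubation; Cu2+ induction 700 uM final; 20 hr ambient; luminescence.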
Tau fluor counter – Counterscreen qHTS for Inhibitors of Tau Fibril Formation, Fluorescence Polarization; tau K18 P301L Alexa594 fluorescence, heparin fibrillization; Potency, µM (highest dose often 57.7 µM); hit rate 0.93% among 280,000; further: nearly all actives have a fitted effect of over 55% in size
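Human K18 P301L tau (15 uM unlabeled plus 0.24 uM Alexa 594-labeled, final) in 100 mM sodium acetate pH 7 was mixed with compound and 20 uM heparin and incubated 6 hr at 37 C.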
Tau FP inhib – qHTS for Inhibitors of Tau Fibril Formation, Fluorescence Polarization. hit rate 0.39% among 280,000. Microtubule-associated protein tau (Homo sapiens), P10636. Potency, µM (top dose mostly 57.7 µM), most hits filed as inhibitors. K18 P301L tau heparin fibrillization, Alexa594 FP, 6 h; further: nearly all actives have a fitted effect of over 55% in size
Target sequence (P10636 561-689 P618L limits assumed): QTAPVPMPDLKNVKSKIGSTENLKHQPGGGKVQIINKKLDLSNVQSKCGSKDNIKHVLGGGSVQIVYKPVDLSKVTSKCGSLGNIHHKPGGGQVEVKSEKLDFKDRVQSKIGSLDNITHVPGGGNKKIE
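Human tau K18 […] P301L fragment, 15 uM unlabeled plus 0.24 uM Alexa 594-labeled tau (final), with compound and 20 uM heparin in 100 mM sodium acetate pH 7; 6 hr at 37 C, then Alexa 594 FP read.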
Tau ThT inhib – qHTS for Inhibitors of Tau Fibril Formation, Thioflavin T Binding; Microtubule-associated protein tau (Homo sapiens), P10636; recombinant tau K18 P301L (four-repeat tau fragment), heparin-induced fibrillization, ThT fluorescence; Potency, µM (top dose mostly 57.4 µM), hits mostly inhibitors; hit rate 2.1% among 270,000; AID 1460, 2008; further: nearly all actives have a fitted effect of over 55% in size
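Aggregation was driven by heparin (20 uM final) acting on recombinant tau […] bearing P301L in 100 mM sodium acetate pH 7; fibrils were detected with Thioflavin T.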
Numbers stand for hits; – = inactive; ? = inconclusive; · = no result shown; [ ] = another dose, or the depositor's remark. Sampled rows, rich in hits. Any-hit rate of the full collection: about 7.3%. The call rests on the fitted dose curve; in most records, active means well fitted curve in the direction sought with a large enough effect; inconclusive means small, poorly fitted or top-dose-only effect, or another doubt; inactive means no such curve, though single readings can be large; an effect the other way counts as inactive or inconclusive.

SMILES	Gal4-VP16 FLuc	RORgamma inh	Tau fluor counter	Tau FP inhib	Tau ThT inhib
CCn1c(NC(=O)c2ccc(F)cc2)c2ccccc2nc1=O	–	–	–	–	–
Cc1ccc(C(=O)Oc2ccccc2N2C(=O)C3CCC(C)CC3C2=O)cc1 (configuration not stated)	–	–	–	–	–
CC(C)(C)c1ccc(S(=O)(=O)c2cn(CC(=O)Nc3ccccc3)c3ccccc3c2=O)cc1	·	·	–	?	–
COc1ccccc1-c1cc(C(F)(F)F)nc(S(=O)(=O)CCCC(=O)NCc2ccc(F)cc2)n1	?	8.9µM	–	–	–
CC(OC(=O)c1ccc(S(=O)(=O)NCc2ccco2)cc1)C(=O)Nc1ccc(Cl)cn1 (configuration not stated)	–	?	–	–	–
COc1ccccc1CNC(=O)[C@@H](NC(=O)C1CCN(C(=O)[C@@H]2CCCN2C(=O)OC(C)(C)C)CC1)C(C)C	–	7.94µM	·	·	·
CCn1c(-c2cc(-c3ccccc3OC)nc3ccccc23)n[nH]c1=S	–	7.94µM	–	–	–
CCO[C@@H]1OC(C(N)=O)=C[C@H](c2coc3ccccc3c2=O)[C@H]1CCCO	–	–	–	–	–
O=C(CN1c2ccccc2Sc2ccccc21)N/N=C/c1ccccc1	–	–	?	–	–
CCn1ncc(/C=C2/SC(=S)NC2=O)c1C	–	–	–	–	–
Cc1ccsc1/C=C/c1ccc2ccccc2n1	?	10µM	–	–	?
CCc1cccc(C)c1NC(=O)CSc1nc(C)cc(C)c1C(=O)Nc1ccccc1	·	·	–	–	–
O=C(N/N=C/c1cccs1)c1ccc(-n2cccc2)cc1	11.2µM	6.31µM	?	?	?
Cc1ccccc1C(=O)NC(=S)NCC1CCCO1 (configuration not stated)	?	14µM	–	?	?
Cc1cc(C)c(NC(=S)N(C)C)cc1C	–	7.94µM	–	–	–
Cc1cc(/C=C2/C(=O)NN(c3ccccc3)C2=O)c(C)n1-c1cccc(O)c1	16µM	?	?	–	13µM
CCc1ccccc1NC(=O)CN1C(=O)C2CCCN2c2ccc(S(=O)(=O)N(CC)CC)cc21 (configuration not stated)	·	·	–	–	–
Cc1ccc(CNC(=O)CN(c2ccc(C(C)C)cc2)S(=O)(=O)c2c(C)n[nH]c2C)cc1	·	·	?	–	–
CN(C)c1ccc(-c2ccc3ncnc(-n4ccnc4)c3c2)cc1	13µM	7.1µM	·	·	·
Cc1ccc2oc3c(c(=O)c2c1)C(c1ccccc1F)N(CCCN1CCOCC1)C3=O (configuration not stated)	·	·	–	–	–
Cc1ccc(N2C(=S)N=C(Nc3ccccc3C)C23CCOC(C)(C)C3)cc1 (configuration not stated)	13µM	4.5µM	–	–	–
Nc1nc(Nc2ccccc2)nc(NCc2ccccc2)c1[N+](=O)[O-]	–	–	?	?	?
O=C(c1ccc2c(Cl)c3c(nc2c1)CCCC3)N1CCN(c2cccc(C(F)(F)F)c2)CC1	·	·	–	–	?
CCCS(=O)(=O)c1nc(C)cc(C)c1S(C)(=O)=O	–	–	–	–	–
CCCCC[C@H](O)C/C=C1/C(=O)C=C[C@@H]1C/C=C\CCCC(=O)O	–	–	–	–	?
SMILES	Gal4-VP16 FLuc	RORgamma inh	Tau fluor counter	Tau FP inhib	Tau ThT inhib
CC(=O)NCCNc1nc(-c2ccc(N(C)C)cc2)nc2ccccc12	–	–	?	–	?
COCCNC(=S)NN=C1CCCCCC1	6.3µM	2µM	–	–	–
Cc1ccc(-n2c(-c3cc(C)n(C)n3)n[nH]c2=S)cc1	–	11µM	–	–	–
CCN1C(C(=O)c2ccccc2)=C(OC(=O)COc2ccc(C)cc2)c2ccccc2S1(=O)=O	·	·	–	–	?
CC(=O)NC12CC3CC(C1)CC(C(=O)N(C)Cc1cccc(Cl)c1Cl)(C3)C2	7.1µM	?	·	·	·
O=C(N/N=C/c1sc(N2CCOCC2)nc1-c1ccccc1)c1ccccc1Cl	–	–	–	–	–
COc1cc(Cl)c(C)cc1NC(=O)CNC(C)c1ccccc1OC (configuration not stated)	–	–	–	–	–
O=C(/C=C\Nc1cccc(F)c1)c1ccc2c(c1)OCO2	10µM	?	–	–	?
CN(C)CC(O)Cn1c2ccc(Br)cc2c2cc(Br)ccc21 (configuration not stated)	·	·	?	25.1µM	–
CCCN1C(=O)C(O)(CC(=O)c2cccc(OC)c2)c2ccccc21 (configuration not stated)	14µM	–	–	–	–
CCCn1c(C)nc2c(NCC3CCCN3CC)nc(C)nc21 (configuration not stated)	–	–	–	–	–
COC(=O)Nc1nc(-c2ccccc2)c(C(=O)c2ccc(Cl)cc2)s1	–	–	–	–	–
COC(=O)C1=C(C)N(Cc2ccccc2)[C@]23O[C@](C(=O)OC)(C(=O)N2C1c1ccccc1)C(c1ccccc1)C3C(=O)c1ccccc1 (some centres not stated)	–[10 µM]	–[10 µM]	–[11.6 µM]	–[11.6 µM]	–[11.5 µM]
CC(=O)NCCNc1nc(-c2ccccc2CN(C)C)nc2ccccc12	–	–	–	–	–
Fc1cccc(C[n+]2csc3ccccc32)c1	?	?	–	?	25.1µM
CCC(O)CNc1nc(SC)nc2sc3c(c12)CCN(C)C3 (configuration not stated)	–	–	–	–	–
Cc1ccc(-c2csc(N/N=C/C=C/c3ccccc3)n2)cc1	?	2.82µM	?	–	?
CCC(=O)NC(=S)Nc1ccc(NC(=S)NC(=O)c2ccc(C)cc2)cc1	–	?	–	–	–
COc1ccccc1NC(=S)NC(=O)c1ccc(Cn2cc(Br)cn2)cc1	?	7.9µM	–	–	–
CC(CCc1ccccc1)NC(=O)C(=O)Nc1ccccc1 (configuration not stated)	–	–	–	–	–
Cc1nc(NC(=O)CSc2nc3cccnc3n2C2CCCCC2)sc1C	?	–	–	–	–
CCCN1CCN(c2nnc(-n3cccc3C(=O)Nc3ccccc3C(F)(F)F)s2)CC1	·	·	–	–	–
CCOc1ccc(/C=C(\C#N)C(=O)Nc2sc3c(c2C(=O)OC)C(C(=O)OC)CC3)cc1OC (configuration not stated)	·	·	–	?	3.2µM
Cc1ccc(S(=O)(=O)NNC(=O)C(=O)NNc2ccccn2)cc1	–	8.9µM	–	?	–
CC(C)c1ccc(/C=C/C(=O)Nc2nncs2)cc1	–	12.6µM	–	–	–
CC(C)C1NC(=O)[C@H](CCCCN)NC(=O)[C@@H](Cc2c[nH]c3ccccc23)NC(=O)[C@H](Cc2ccc(O)cc2)NC(=O)[C@H](C)N(C)C(=O)[C@H](Cc2ccccc2)NC1=O (some centres not stated)	·	·	–	–	–
O=C(CN1c2ccccc2Sc2ccccc21)NNC(=O)Nc1ccc(Cl)cc1	–	–	5.6µM[quencher]	–	·

Assay outcomes: PubChem, National Center for Advancing Translational Sciences (NCATS)
